For 28 molecules, morphology score and SARS-CoV-2 infection rate results are on record in the supplement of paper PMC13380429.

In test [1] the test system is Vero E6 infected with SARS-CoV-2. Nature of the test: morphology score (similarity to uninfected cells); higher = more like uninfected cells. The settings on record: 24 h.
Test [2] shares this test system. Put plainly: SARS-CoV-2 infection rate relative to infected DMSO; higher = more infection, active = 60 or less. Conditions: 24 h.

Molecules are shown by their SMILES.

Take `CN(C)[C@@H](CCOc1cccc2ccccc12)c1ccccc1` [dapoxetine] (10 µM): the morphology score in test [1] came out at 0.467. For the same molecule, in test [2], the SARS-CoV-2 infection rate is 76% (inactive).
On to `Clc1cccc(N2CCNCC2)c1` (10 µM), for which the morphology score in test [1] was determined as 0.0057. Besides, the SARS-CoV-2 infection rate in test [2] was 114% (inactive).
The matching figures for `Cc1cccc(Oc2nc3c(C)cccn3c(=O)c2/C=C(\C#N)c2nc3ccccc3s2)c1` (10 µM): 0.0471 and 106% (inactive).
As to `O=C(c1ccc(F)c(F)c1Nc1ccc(I)cc1F)N1CC(O)([C@@H]2CCCCN2)C1` [cobimetinib] (0.833333 µM), the morphology score in test [1] is -0.272. For the same molecule, the SARS-CoV-2 infection rate in test [2] is 116% (inactive).
The corresponding values for `CC(C)CCC[C@@H](C)[C@H]1CC[C@H]2[C@@H]3CC=C4C[C@@H](O)CC[C@]4(C)[C@H]3CC[C@]12C` [cholesterol] (10 µM) are 0.178 and 98% (inactive).
The matching figures for `CCOCOC[C@H](C[C@H](C)C(=O)NO)NC(=O)c1ccc(Oc2ccccc2)cc1` (10 µM): 0.131 and 98.5% (inactive).
In the case of `Cc1cc(-c2nncc3c(C(C)(C)C)c(OCc4ncnn4C)nn23)no1` (10 µM), the morphology score in test [1] amounted to 0.149. In test [2], the SARS-CoV-2 infection rate was 95% (inactive).
The molecule `Cc1ccc2c(Cl)cc(Cl)c(O)c2n1` [chlorquinaldol] (10 µM) returned a morphology score in test [1] of 0.0549. The SARS-CoV-2 infection rate in test [2] was 99% (inactive).
In test [1], `Fc1ccc(C(OCCN2CCN(C/C=C/c3ccccc3)CC2)c2ccc(F)cc2)cc1` (10 µM) came in with a morphology score of 0.456. In addition, in test [2], the SARS-CoV-2 infection rate is 65.5% (inactive).
The corresponding values for `CCCCCCCCCCCCCC(=O)[O-].CCCCCCCCCCCCCC(=O)[O-].N[C@@H]1CCCC[C@H]1N.[Pt+2]` [miriplatin] (10 µM) are 0.0834 and 114% (inactive).
The matching figures for `COCC(=O)O[C@]1(CCN(C)CCCc2nc3ccccc3[nH]2)CCc2cc(F)ccc2[C@@H]1C(C)C` [mibefradil] (10 µM): 0.79 and 17.5% (active).
The matching figures for `CC1(C)Oc2ccc(C#N)cc2[C@@H](N2CCCC2=O)[C@@H]1O` [levcromakalim] (10 µM): 0.221 and 97% (inactive).
In the case of `CC1=CC(=C(c2ccc(N)cc2)c2ccc(N)cc2)C=CC1=N` [basic-fuchsin] (0.833333 µM), the morphology score in test [1] turned out to be 0.163. Besides, the SARS-CoV-2 infection rate in test [2] is 97.5% (inactive).
As to `CO/N=C1\CN(c2nc3c(cc2F)c(=O)c(C(=O)O)cn3C2CC2)CC1CN` (stereo unspecified) [gemifloxacin] (10 µM), the morphology score in test [1] worked out at 0.163. Moreover, in test [2], the SARS-CoV-2 infection rate was 91.5% (inactive).
`c1cnc(NCc2ccc(CNc3ncccn3)cc2)nc1` (10 µM): the morphology score in test [1] was found to be 0.18. Moreover, the SARS-CoV-2 infection rate in test [2] was 112% (inactive).
The corresponding values for `CCCc1nc(C(C)(C)O)c(C(=O)O)n1Cc1ccc(-c2ccccc2-c2nnn[nH]2)cc1` [olmesartan] (10 µM) are 0.0191 and 102% (inactive).
The corresponding values for `CCC(=O)O[C@H]1[C@H](O[C@@H]2[C@@H](C)[C@H](O[C@H]3C[C@@](C)(OC)[C@@H](O)[C@H](C)O3)[C@@H](C)C(=O)O[C@H](CC)[C@@](C)(O)[C@H](O)[C@@H](C)C(=O)[C@H](C)C[C@@]2(C)O)O[C@H](C)C[C@@H]1N(C)C` [erythromycin-estolate] (10 µM) are 0.0736 and 114% (inactive).
The matching figures for `[N-]=[N+]=N[C@]1(CO)O[C@@H](n2ccc(N)nc2=O)[C@H](O)[C@@H]1O` (10 µM): 0.0194 and 109% (inactive).
In turn, `CNC(=O)Nc1ccc(-c2nc(N3CC4CCC(C3)O4)c3cnn(C4CCC5(CC4)OCCO5)c3n2)cc1` (0.833333 µM) registered a morphology score in test [1] of -0.104. Besides, the SARS-CoV-2 infection rate in test [2] is 100% (inactive).
Turning to `O=C1OC(CN2CCOCC2)CN1/N=C/c1ccc([N+](=O)[O-])o1` (stereo unspecified) [furaltadone] (10 µM), the morphology score in test [1] was 0.0402. Further, the SARS-CoV-2 infection rate in test [2] is 97% (inactive).
The corresponding values for `Cn1ncnc1COc1nn2c(-c3cc(F)ccc3F)nnc2cc1C(C)(C)C` (10 µM) are 0.166 and 96.5% (inactive).
In test [1], `Oc1cc(O)c(Cl)cn1` [gimeracil] (10 µM) showed a morphology score of 0.103. Further, in test [2], the SARS-CoV-2 infection rate was 107% (inactive).
The matching figures for `FC(F)(F)c1ccc(N2CCNCC2)nc1Cl` (10 µM): 0.273 and 89.5% (inactive).
In test [1], `Nc1ccc(F)cc1NC(=O)c1ccc(CNC(=O)/C=C/c2cccnc2)cc1` [chidamide] (0.833333 µM) had a morphology score of -0.0654. Further, the SARS-CoV-2 infection rate in test [2] was 107% (inactive).
`Cc1ncc(C[n+]2csc(CCO)c2C)c(N)n1` [thiamine] (10 µM): the morphology score in test [1] amounted to 0.119. The SARS-CoV-2 infection rate in test [2] was 96.5% (inactive).
The matching figures for `O=C(c1ccc(OCCCc2c[nH]cn2)cc1)C1CC1` [ciproxifan] (10 µM): 0.181 and 95.5% (inactive).
In turn, `CCOC(CN1CCN(CC(C)C(=O)c2ccccc2)CC1)c1ccccc1` (stereo unspecified) [eprazinone] (10 µM) registered a morphology score in test [1] of 0.35. Moreover, in test [2], the SARS-CoV-2 infection rate is 96% (inactive).
`Cc1ccc2c(c1)c1c3n2CCNC3CCC1` (stereo unspecified) [pirlindole] (10 µM) returned a morphology score in test [1] of 0.0112. In test [2], the SARS-CoV-2 infection rate is 106% (inactive).
